# According to publication PMC7862700, “An all-to-all approach to the identification of sequence-specific readers for epigenetic DNA modifications on cytosine”:
# Tests used:
# Assay in all cases: DAPPL (digital affinity profiling via proximity ligation, sequencing); 10 mM Tris-HCl pH 7.5, 50 mM NaCl, 1 mM DTT, 4% glycerol, room temperature, 30 min; GST-TFs on glutathione beads, 16-mer random dsDNA library, 0.1% formaldehyde crosslink after washing; high values mean tight binding
# FEV = molecular target: T1, FEV (Homo sapiens, UniProt Q99581 1-238); conditions: protein: recombinant; tags: N-terminal GST; dsDNA, one strand shown
# T1 sequence: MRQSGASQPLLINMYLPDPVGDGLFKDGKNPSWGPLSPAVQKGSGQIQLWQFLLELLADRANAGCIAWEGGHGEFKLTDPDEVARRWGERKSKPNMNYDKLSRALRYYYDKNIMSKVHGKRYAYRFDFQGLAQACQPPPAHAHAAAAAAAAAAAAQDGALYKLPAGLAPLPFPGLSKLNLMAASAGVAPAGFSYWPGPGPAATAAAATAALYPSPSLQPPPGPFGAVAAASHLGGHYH
# In short: (§1)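 In yeast, human transcription factors were expressed with a GST fusion, then pulled down on glutathione beads and given DNA barcodes. Pooled with a tag-only sample, they were exposed to 200 nmole of a 16-mer random double-stranded DNA library (Tris/NaCl/DTT/glycerol buffer, room temperature, 30 min), washed, crosslinked with 0.1% formaldehyde, proximity-ligated using BsaI/T4 ligase for 1 h at 37 °C, PCR-amplified and read on an Illumina NextSeq500. Each hexamer's frequency of reads for a factor, divided by the matching frequency for the tag-only sample, gives the binding signal.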
# ETV5 = ETV5 (Homo sapiens, UniProt P41161 1-510); conditions: protein: recombinant; tags: N-terminal GST; dsDNA, one strand shown
# In short: as §1
# HSF1 = HSF1 (Homo sapiens, UniProt Q00613 1-529); conditions: protein: recombinant; tags: N-terminal GST; chain copies: 3; dsDNA, one strand shown
# In short: as §1
# SPIC = molecular target: T2, SPIC (Homo sapiens, UniProt Q8N5J4 1-248); conditions: protein: recombinant; tags: N-terminal GST; dsDNA, one strand shown
# T2 sequence: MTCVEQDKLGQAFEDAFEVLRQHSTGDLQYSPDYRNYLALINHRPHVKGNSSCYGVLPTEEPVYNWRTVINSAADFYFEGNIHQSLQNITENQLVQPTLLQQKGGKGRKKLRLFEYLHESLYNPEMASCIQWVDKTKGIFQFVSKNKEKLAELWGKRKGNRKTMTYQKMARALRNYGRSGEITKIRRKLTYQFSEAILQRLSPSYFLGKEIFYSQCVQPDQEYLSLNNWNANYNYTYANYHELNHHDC
# In short: as §1
# ELF4 = ELF4 (Homo sapiens, UniProt Q99607 1-663); conditions: protein: recombinant; tags: N-terminal GST; dsDNA, one strand shown
# In short: as §1
# ELK4 = molecular target: T3, ELK4 (Homo sapiens, UniProt P28324-2 1-405); conditions: protein: recombinant; tags: N-terminal GST; dsDNA, one strand shown
# T3 sequence: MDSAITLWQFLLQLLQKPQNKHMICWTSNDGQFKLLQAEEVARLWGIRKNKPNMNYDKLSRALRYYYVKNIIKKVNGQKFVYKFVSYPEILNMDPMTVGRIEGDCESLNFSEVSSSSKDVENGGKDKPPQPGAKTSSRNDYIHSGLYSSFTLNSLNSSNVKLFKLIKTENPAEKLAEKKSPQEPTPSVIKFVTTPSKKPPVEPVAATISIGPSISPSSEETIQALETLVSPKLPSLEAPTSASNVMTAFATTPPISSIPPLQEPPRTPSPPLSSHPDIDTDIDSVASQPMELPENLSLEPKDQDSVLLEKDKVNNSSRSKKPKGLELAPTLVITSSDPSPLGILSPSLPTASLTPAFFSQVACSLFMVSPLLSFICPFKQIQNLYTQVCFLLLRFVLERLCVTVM
# In short: as §1
# ETV2 = molecular target: T4, ETV2 (Homo sapiens, UniProt O00321 1-342); conditions: protein: recombinant; tags: N-terminal GST; dsDNA, one strand shown
# T4 sequence: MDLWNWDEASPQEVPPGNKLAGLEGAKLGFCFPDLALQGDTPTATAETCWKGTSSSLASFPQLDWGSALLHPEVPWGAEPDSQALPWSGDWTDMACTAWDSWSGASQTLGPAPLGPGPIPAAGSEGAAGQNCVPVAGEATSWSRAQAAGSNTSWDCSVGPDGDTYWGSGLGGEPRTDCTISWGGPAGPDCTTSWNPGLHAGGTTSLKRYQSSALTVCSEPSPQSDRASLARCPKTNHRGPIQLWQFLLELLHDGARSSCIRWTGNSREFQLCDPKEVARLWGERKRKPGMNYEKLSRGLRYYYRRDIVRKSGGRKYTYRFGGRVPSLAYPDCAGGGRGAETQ
# In short: as §1
# ELF3 = molecular target: T5, ELF3 (Homo sapiens, UniProt P78545 1-371); conditions: protein: recombinant; tags: N-terminal GST; dsDNA, one strand shown
# T5 sequence: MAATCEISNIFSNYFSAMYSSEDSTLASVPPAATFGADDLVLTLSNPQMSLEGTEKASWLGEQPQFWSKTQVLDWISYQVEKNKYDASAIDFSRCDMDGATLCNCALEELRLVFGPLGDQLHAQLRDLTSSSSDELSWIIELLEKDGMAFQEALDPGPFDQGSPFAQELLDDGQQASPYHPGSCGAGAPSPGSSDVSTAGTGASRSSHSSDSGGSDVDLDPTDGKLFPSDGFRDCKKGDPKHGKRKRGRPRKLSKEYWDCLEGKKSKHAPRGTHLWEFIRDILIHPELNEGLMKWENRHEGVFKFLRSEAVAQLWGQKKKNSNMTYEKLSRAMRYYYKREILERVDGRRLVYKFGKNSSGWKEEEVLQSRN
# In short: as §1
# CRX = CRX (Homo sapiens, UniProt O43186 1-299); conditions: protein: recombinant; tags: N-terminal GST; dsDNA, one strand shown
# In short: as §1
# ETV1 = ETV1 (Homo sapiens, UniProt P50549 1-477); conditions: protein: recombinant; tags: N-terminal GST; dsDNA, one strand shown
# In short: as §1
# ERF = molecular target: T6, ERF (Homo sapiens, UniProt P50548 1-548); conditions: protein: recombinant; tags: N-terminal GST; dsDNA, one strand shown
# T6 sequence: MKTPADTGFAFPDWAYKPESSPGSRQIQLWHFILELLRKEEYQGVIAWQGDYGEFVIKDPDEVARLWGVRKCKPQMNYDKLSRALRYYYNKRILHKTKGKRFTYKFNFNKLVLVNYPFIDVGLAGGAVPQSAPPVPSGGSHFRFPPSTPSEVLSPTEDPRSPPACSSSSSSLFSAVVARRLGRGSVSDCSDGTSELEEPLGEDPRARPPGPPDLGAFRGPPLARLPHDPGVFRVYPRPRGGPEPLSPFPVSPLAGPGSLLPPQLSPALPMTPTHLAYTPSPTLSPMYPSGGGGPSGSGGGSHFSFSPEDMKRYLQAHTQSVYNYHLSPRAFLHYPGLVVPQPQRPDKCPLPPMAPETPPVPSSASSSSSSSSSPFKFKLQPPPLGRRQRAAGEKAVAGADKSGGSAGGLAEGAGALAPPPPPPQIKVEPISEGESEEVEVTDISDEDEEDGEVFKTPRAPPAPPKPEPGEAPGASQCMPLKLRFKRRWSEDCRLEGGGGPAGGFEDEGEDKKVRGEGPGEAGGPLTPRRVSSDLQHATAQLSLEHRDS
# In short: as §1
# ETV3L = molecular target: T7, ETV3L (Homo sapiens, UniProt Q6ZN32 1-361); conditions: protein: recombinant; tags: N-terminal GST; dsDNA, one strand shown
# T7 sequence: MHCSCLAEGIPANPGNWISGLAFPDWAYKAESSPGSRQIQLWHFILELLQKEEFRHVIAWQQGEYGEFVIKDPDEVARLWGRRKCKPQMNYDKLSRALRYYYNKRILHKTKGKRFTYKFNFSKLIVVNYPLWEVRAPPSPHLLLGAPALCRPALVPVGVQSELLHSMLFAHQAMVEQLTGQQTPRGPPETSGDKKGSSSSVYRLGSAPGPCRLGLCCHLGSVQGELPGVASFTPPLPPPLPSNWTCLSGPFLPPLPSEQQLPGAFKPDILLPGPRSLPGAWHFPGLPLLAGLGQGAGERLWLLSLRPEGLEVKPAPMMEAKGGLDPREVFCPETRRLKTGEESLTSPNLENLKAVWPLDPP
# In short: as §1
# ETS2 = molecular target: T8, ETS2 (Homo sapiens, UniProt P15036 1-469); conditions: protein: recombinant; tags: N-terminal GST; dsDNA, one strand shown
# T8 sequence: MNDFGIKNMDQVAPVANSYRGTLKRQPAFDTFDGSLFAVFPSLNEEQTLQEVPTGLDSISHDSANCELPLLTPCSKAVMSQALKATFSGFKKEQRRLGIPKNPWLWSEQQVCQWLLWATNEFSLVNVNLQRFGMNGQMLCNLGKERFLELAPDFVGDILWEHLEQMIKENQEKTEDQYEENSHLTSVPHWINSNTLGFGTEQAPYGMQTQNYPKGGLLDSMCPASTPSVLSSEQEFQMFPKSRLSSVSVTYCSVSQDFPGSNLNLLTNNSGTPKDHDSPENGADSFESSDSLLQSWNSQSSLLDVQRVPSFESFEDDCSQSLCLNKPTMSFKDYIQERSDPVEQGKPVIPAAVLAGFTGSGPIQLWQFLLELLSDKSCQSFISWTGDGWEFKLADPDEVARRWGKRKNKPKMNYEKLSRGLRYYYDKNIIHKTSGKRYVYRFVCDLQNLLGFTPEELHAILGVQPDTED
# In short: as §1
# SPDEF = molecular target: T9, SPDEF (Homo sapiens, UniProt O95238 1-335); conditions: protein: recombinant; tags: N-terminal GST; dsDNA, one strand shown
# T9 sequence: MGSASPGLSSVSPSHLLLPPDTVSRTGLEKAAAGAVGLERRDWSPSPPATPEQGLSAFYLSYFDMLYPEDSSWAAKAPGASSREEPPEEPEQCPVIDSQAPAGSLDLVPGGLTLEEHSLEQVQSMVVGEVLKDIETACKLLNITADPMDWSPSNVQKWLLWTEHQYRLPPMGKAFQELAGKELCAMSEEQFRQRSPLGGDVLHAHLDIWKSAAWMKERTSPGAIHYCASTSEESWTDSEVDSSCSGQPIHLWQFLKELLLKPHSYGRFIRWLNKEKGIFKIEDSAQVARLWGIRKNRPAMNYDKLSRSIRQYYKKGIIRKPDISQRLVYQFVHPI
# In short: as §1
# ETV7 = molecular target: T10, ETV7 (Homo sapiens, UniProt Q9Y603 1-341); conditions: protein: recombinant; tags: N-terminal GST; dsDNA, one strand shown
# T10 sequence: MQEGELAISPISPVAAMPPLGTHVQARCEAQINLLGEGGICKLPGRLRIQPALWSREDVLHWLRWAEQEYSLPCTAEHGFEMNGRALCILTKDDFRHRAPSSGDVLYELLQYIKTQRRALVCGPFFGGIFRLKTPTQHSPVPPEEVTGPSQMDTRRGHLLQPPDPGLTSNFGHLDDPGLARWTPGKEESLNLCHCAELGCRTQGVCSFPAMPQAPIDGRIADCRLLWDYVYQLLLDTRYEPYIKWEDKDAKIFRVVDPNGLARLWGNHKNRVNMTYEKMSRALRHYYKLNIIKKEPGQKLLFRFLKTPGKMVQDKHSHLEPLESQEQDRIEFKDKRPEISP
# In short: as §1
# ELF5 = molecular target: T11, ELF5 (Homo sapiens, UniProt Q9UKW6-2 1-255); conditions: protein: recombinant; tags: N-terminal GST; dsDNA, one strand shown
# T11 sequence: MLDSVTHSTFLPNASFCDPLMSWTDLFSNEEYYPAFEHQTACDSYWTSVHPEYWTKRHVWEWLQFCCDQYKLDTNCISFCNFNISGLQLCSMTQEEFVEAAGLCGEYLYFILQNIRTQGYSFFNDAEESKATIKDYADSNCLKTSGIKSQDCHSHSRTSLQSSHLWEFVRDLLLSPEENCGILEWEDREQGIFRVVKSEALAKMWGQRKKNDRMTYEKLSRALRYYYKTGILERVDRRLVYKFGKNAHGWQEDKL
# In short: as §1
# ETV3 = molecular target: T12, ETV3 (Homo sapiens, UniProt P41162-2 1-143); conditions: protein: recombinant; tags: N-terminal GST; dsDNA, one strand shown
# T12 sequence: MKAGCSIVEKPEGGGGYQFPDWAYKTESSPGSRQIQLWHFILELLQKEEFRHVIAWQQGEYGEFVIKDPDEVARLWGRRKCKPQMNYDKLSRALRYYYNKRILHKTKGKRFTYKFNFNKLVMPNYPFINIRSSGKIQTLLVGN
# In short: as §1
# ETV6 = ETV6 (Homo sapiens, UniProt P41212 1-452); conditions: protein: recombinant; tags: N-terminal GST; dsDNA, one strand shown
# In short: as §1
# Sequence of ELF4 (Q99607 whole entry): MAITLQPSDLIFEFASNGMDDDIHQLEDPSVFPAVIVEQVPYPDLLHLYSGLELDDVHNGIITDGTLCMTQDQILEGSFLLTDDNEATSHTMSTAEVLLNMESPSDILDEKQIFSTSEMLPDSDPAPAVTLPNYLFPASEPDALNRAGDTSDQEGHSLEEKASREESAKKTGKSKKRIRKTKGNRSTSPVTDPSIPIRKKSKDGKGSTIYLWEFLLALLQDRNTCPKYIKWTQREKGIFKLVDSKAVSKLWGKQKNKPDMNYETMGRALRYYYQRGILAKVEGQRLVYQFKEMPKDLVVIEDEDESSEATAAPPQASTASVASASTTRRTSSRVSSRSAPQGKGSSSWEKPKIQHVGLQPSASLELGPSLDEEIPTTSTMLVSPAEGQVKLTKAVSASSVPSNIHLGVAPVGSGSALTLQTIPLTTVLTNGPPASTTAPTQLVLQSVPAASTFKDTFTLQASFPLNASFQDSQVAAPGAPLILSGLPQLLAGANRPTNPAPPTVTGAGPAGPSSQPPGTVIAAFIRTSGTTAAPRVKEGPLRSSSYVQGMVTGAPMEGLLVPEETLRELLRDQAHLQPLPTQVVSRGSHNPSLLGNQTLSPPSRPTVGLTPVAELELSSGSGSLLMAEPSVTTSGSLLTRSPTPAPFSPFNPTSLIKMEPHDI
# Sequence of HSF1 (Q00613 whole entry): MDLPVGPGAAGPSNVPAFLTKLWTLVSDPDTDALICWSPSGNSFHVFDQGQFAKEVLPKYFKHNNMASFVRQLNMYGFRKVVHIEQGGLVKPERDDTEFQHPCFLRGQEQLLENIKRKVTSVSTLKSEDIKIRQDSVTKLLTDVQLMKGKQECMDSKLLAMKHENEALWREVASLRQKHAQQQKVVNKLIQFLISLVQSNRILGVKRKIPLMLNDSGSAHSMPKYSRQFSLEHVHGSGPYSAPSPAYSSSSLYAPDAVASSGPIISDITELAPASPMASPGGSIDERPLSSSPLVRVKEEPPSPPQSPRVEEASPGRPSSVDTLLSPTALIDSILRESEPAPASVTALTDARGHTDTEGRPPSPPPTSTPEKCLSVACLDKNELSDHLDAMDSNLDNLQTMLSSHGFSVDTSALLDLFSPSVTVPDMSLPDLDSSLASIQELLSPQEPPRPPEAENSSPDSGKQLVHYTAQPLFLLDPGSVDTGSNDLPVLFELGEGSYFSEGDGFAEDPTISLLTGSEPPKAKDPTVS
# Sequence of ETV6 (P41212 whole entry): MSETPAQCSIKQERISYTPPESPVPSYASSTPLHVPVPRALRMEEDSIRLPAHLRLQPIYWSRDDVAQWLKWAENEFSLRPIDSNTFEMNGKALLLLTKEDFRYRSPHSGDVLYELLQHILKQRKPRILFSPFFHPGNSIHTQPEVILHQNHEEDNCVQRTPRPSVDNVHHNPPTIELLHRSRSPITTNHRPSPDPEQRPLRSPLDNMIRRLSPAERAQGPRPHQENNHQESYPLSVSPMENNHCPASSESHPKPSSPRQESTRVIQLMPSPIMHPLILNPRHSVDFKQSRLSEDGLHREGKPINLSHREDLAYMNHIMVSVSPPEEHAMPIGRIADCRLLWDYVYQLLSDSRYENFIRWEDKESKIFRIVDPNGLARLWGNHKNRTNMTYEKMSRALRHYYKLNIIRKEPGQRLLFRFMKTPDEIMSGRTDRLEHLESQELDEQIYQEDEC
# Sequence of CRX (O43186 whole entry): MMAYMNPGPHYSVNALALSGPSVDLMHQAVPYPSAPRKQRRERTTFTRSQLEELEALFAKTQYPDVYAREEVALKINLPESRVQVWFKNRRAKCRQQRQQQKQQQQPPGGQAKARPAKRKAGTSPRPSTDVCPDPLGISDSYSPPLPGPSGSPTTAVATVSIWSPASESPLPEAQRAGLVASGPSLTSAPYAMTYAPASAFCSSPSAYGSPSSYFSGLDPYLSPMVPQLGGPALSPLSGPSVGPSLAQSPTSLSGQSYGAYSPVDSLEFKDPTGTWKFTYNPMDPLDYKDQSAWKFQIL
# Sequence of ETV5 (P41161 whole entry): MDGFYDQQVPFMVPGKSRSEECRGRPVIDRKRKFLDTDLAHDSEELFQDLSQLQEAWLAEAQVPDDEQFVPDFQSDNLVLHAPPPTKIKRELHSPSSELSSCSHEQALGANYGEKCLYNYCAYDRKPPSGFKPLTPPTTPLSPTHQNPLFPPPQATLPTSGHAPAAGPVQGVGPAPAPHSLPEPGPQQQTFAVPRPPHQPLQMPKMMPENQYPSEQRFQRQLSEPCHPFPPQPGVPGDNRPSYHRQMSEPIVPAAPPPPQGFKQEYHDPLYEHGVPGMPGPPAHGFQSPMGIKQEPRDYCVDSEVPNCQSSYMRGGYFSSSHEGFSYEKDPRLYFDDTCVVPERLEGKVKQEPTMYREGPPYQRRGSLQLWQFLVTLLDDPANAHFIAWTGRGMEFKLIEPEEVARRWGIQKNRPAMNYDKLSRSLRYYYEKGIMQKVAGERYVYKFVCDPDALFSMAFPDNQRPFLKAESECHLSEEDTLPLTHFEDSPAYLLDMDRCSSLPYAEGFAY
# Sequence of ETV1 (P50549 whole entry): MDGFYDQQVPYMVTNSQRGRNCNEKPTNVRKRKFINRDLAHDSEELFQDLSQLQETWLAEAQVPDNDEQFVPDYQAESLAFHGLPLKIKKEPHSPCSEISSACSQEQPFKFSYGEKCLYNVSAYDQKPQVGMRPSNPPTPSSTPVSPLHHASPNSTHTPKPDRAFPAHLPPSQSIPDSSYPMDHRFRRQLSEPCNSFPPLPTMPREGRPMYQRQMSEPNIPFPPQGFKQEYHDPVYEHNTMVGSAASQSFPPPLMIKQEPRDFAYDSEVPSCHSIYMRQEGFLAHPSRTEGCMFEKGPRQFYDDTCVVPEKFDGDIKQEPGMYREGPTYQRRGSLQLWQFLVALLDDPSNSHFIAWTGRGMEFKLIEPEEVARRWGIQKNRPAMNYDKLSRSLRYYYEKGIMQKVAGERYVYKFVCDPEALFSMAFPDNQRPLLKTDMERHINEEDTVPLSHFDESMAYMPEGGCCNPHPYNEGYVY
sequence,measurement,setting,value
TTTCCT,binding signal,FEV,"2.34 fold enrichment (6-mer frequency, TF over GST control)"
same,binding signal,ETV5,"2.73 fold enrichment (6-mer frequency, TF over GST control)"
same,binding signal,HSF1,"1.73 fold enrichment (6-mer frequency, TF over GST control)"
same,binding signal,SPIC,"2.42 fold enrichment (6-mer frequency, TF over GST control)"
same,binding signal,ELF4,"2.19 fold enrichment (6-mer frequency, TF over GST control)"
same,binding signal,ELK4,"2.04 fold enrichment (6-mer frequency, TF over GST control)"
same,binding signal,ETV2,"2.49 fold enrichment (6-mer frequency, TF over GST control)"
same,binding signal,ELF3,"2.44 fold enrichment (6-mer frequency, TF over GST control)"
same,binding signal,CRX,"1.56 fold enrichment (6-mer frequency, TF over GST control)"
same,binding signal,ETV1,"2.43 fold enrichment (6-mer frequency, TF over GST control)"
same,binding signal,ERF,"2.28 fold enrichment (6-mer frequency, TF over GST control)"
same,binding signal,ETV3L,"2.43 fold enrichment (6-mer frequency, TF over GST control)"
same,binding signal,ETS2,"2.44 fold enrichment (6-mer frequency, TF over GST control)"
same,binding signal,SPDEF,"2.34 fold enrichment (6-mer frequency, TF over GST control)"
same,binding signal,ETV7,"2.31 fold enrichment (6-mer frequency, TF over GST control)"
same,binding signal,ELF5,"4.16 fold enrichment (6-mer frequency, TF over GST control)"
same,binding signal,ETV3,"2.73 fold enrichment (6-mer frequency, TF over GST control)"
same,binding signal,ETV6,"2.86 fold enrichment (6-mer frequency, TF over GST control)"
